Results published in the supplement of paper PMC10503962.

These molecules were tested on Trichuris muris adult worms (assay: mean motility score (Paragon pixel variance) of adult worms (arbitrary units); higher = more motile worms, i.e. less anthelmintic effect; extreme values may be limits of the assay). Settings: 100 µM; 24 h.
Procedure: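 Primary ex vivo screen of 409 approved drugs against adult Trichuris muris worms: one worm per well in RPMI-1640 with penicillin/streptomycin, 100 µM drug in 1% DMSO, 37 °C, 5% CO2 for 24 h. Motility was recorded with INVAPP (200-frame movies) and scored with the Paragon pixel-variance algorithm. Values are means of triplicate wells run on three occasions; levamisole was the positive control and DMSO the negative control.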
In the case of Cc1c(C(=O)NN2CCCCC2)nn(-c2ccc(Cl)cc2Cl)c1-c1ccc(Cl)cc1 [rimonabant], the mean motility score is reported as 2060. With c1cnc(N2CCN(Cc3ccc4c(c3)OCO4)CC2)nc1 [piribedil] the mean motility score was 1950. CCc1c2c(nc3ccc(OC(=O)N4CCC(N5CCCCC5)CC4)cc13)-c1cc3c(c(=O)n1C2)COC(=O)[C@]3(O)CC [irinotecan] showed a mean motility score of 2280. Work on CSc1ccc(C(=O)c2nc(O)[nH]c2C)cc1 [enoximone] yielded a mean motility score of 1970. COc1ccc2cccc(CCNC(C)=O)c2c1 [agomelatine] showed a mean motility score of 3270. In the case of C[C@]12C=CC(=O)C=C1CC[C@@H]1[C@@H]2[C@@H](O)C[C@@]2(C)[C@H]1CC[C@]2(O)C(=O)CO [prednisolone], the mean motility score is reported as 659. CCOC(=O)[C@H](CCc1ccccc1)N[C@@H](C)C(=O)N1CCC[C@H]1C(=O)O [enalapril] showed a mean motility score of 2120. N[C@@H](CC(=O)O)C(=O)O [aspartic acid] gave a mean motility score of 3610. For C/C=C(/C(=C/C)c1ccc(O)cc1)c1ccc(O)cc1 [dienestrol], the mean motility score was 3590. Cc1cn([C@H]2C=C[C@@H](CO)O2)c(=O)[nH]c1=O [stavudine] was tested, and the mean motility score was 2180. Molecule CC(C)(C)NCC(O)c1ccc(O)c(CO)c1.O=S(=O)(O)O (stereo not given) [albuterol sulfate] has a mean motility score of 1690. Molecule COC(=O)C1=C(C)NC(C)=C(C(=O)OCCN(C)Cc2ccccc2)C1c1cccc([N+](=O)[O-])c1 (stereo not given) [nicardipine] has a mean motility score of 0. In the case of CCC[C@H](N[C@@H](C)C(=O)N1[C@H](C(=O)O)C[C@@H]2CCCC[C@@H]21)C(=O)OCC [perindopril], the mean motility score is reported as 3860. For O=C(O)c1cc(-c2ccc(F)cc2F)ccc1O [diflunisal], the mean motility score was 1040. CC1(C)[C@@H](O[C@H]2O[C@H](C(=O)O)[C@@H](O)[C@H](O)[C@H]2O[C@@H]2O[C@H](C(=O)O)[C@@H](O)[C@H](O)[C@H]2O)CC[C@]2(C)[C@H]3C(=O)C=C4[C@@H]5C[C@@](C)(C(=O)O)CC[C@]5(C)CC[C@@]4(C)[C@]3(C)CC[C@@H]12 [glycyrrhizin] showed a mean motility score of 1890. For CC(C)NCC(O)COc1cccc2ccccc12.Cl (stereo not given) [propranolol hydrochloride], the mean motility score was 4260. In the case of NC(=O)CC[C@H](N)C(=O)O [glutamine], the mean motility score is reported as 3380. Work on Nc1cc(-c2ccncc2)cnc1O [inamrinone] yielded a mean motility score of 3880. Work on N=C(N)NCCN1CCCCCCC1.N=C(N)NCCN1CCCCCCC1.O=S(=O)(O)O [guanethidine sulfate] yielded a mean motility score of 2380. CC/C(=C(/CC)c1ccc(O)cc1)c1ccc(O)cc1 [diethylstilbestrol] showed a mean motility score of 0. COc1ccc2cc([C@@H](C)C(=O)O)ccc2c1 [(R)-naproxen] gave a mean motility score of 1390. In the case of COc1ccc(-c2ccc3cc(C(=O)O)ccc3c2)cc1C12CC3CC(CC(C3)C1)C2 [adapalene], the mean motility score is reported as 3410. In the case of Clc1ccccc1C(c1ccccc1)(c1ccccc1)n1ccnc1 [clotrimazole], the mean motility score is reported as 0. CC[C@H](Nc1ncnc2[nH]cnc12)c1nc2cccc(F)c2c(=O)n1-c1ccccc1 [idelalisib] was tested, and the mean motility score was 3590. Work on Cc1[nH]c2ccccc2c1CCNCc1ccc(/C=C/C(=O)NO)cc1 [panobinostat] yielded a mean motility score of 2620. O=C(O)COC(=O)Cc1ccccc1Nc1c(Cl)cccc1Cl [aceclofenac] gave a mean motility score of 972. Work on CCCCCNC(=N)N/N=C/c1c[nH]c2ccc(OC)cc12.O=C(O)/C=C\C(=O)O [tegaserod maleate] yielded a mean motility score of 0. For CN(C/C=C/C#CC(C)(C)C)Cc1cccc2ccccc12 [terbinafine], the mean motility score was 4560. Work on C[C@@H]1[C@H](O)[C@@H](C)/C=C/C=C/C=C/C=C/C=C/C=C/C=C/[C@H](O[C@@H]2O[C@H](C)[C@@H](O)[C@H](N)[C@@H]2O)C[C@@H]2O[C@](O)(C[C@@H](O)C[C@@H](O)[C@H](O)CC[C@@H](O)C[C@@H](O)CC(=O)O[C@H]1C)C[C@H](O)[C@H]2C(=O)O [amphotericin B] yielded a mean motility score of 656. In the case of Cc1ccc(O)c(-n2nc3ccccc3n2)c1 [drometrizole], the mean motility score is reported as 2400. For Cc1cc(C(C)(C)C)cc(C)c1C=C1NCCN1 [xylometazoline], the mean motility score was 3760. O=C1O[C@H](CO)[C@@H](O)[C@H](O)[C@H]1O [gluconolactone] was tested, and the mean motility score was 2100. With CCN(CC)CCNC(=O)c1c(C)[nH]c(/C=C2\C(=O)Nc3ccc(F)cc32)c1C [sunitinib] the mean motility score was 531. CC(C)C(=O)Nc1ccc([N+](=O)[O-])c(C(F)(F)F)c1 [flutamide] was tested, and the mean motility score was 113. Molecule CCCCCCCCCCCCCCCCO [cetyl alcohol] has a mean motility score of 1880. CN1Cc2c(N)cccc2C(c2ccccc2)C1 (stereo not given) [nomifensine] gave a mean motility score of 2230. CC1=C(C(=O)O)N2C(=O)[C@@H](NC(=O)[C@H](N)c3ccccc3)[C@H]2SC1 [cephalexin] gave a mean motility score of 4830. NS(=O)(=O)c1cc(Cl)c(Cl)c(S(N)(=O)=O)c1 [dichlorphenamide] showed a mean motility score of 752. With C[C@@H](C(=O)O)c1ccc(-c2ccccc2)c(F)c1 [tarenflurbil] the mean motility score was 2130. In the case of Clc1ccc(COC(Cn2ccnc2)c2ccc(Cl)cc2Cl)c(Cl)c1 (stereo not given) [miconazole], the mean motility score is reported as 122.
